Among all 39,000 compounds or so, about 3,300 (8.5%) were called active. Only a selection was taken, and actives are over-represented in it overall.
What follows are molecules tested on HepG2 (assay: cytotoxicity call (relative viability < 0.9)). Conditions: 10 µM.
In the case of C[C@@H]1CCCCO[C@H](CN(C)S(=O)(=O)c2ccc(F)cc2)[C@@H](C)CN([C@H](C)CO)C(=O)c2cc(NC(=O)Nc3ccc(C(F)(F)F)cc3)ccc2O1, the cytotoxicity call was “active”. With O=C(C[C@@H]1C=C[C@@H](NC(=O)c2cccnc2)[C@@H](CO)O1)NCCN1CCCCC1 the cytotoxicity call was “inactive”. In the case of OCc1ccccc1O[C@@H]1O[C@H](CO)[C@@H](O)[C@H](O)[C@H]1O, the cytotoxicity call was “inactive”. In the case of C[C@H]1CN([C@@H](C)CO)C(=O)c2cccc(NS(=O)(=O)c3ccc(Cl)cc3)c2O[C@@H]1CN(C)C(=O)Nc1ccc(C(F)(F)F)cc1, the cytotoxicity call was “inactive”. With O=C1NC(=O)/C(=C\c2ccccc2)N1 the cytotoxicity call was “inactive”. With C[C@H](CO)N1C[C@H](C)[C@@H](CN(C)Cc2ccc(Oc3ccccc3)cc2)Oc2ccc(NC(=O)Nc3ccc(C(F)(F)F)cc3)cc2CC1=O the cytotoxicity call was “active”. In the case of O=C(Nc1ccc(Oc2ccc(Cl)cc2)c(Cl)c1)c1cc(I)cc(I)c1O, the cytotoxicity call was “active”. For COc1ccc(S(=O)(=O)Nc2ccc3c(c2)C(=O)N([C@@H](C)CO)C[C@@H](C)[C@H](CN(C)Cc2ccc(-c4ccccc4)cc2)O3)cc1, the cytotoxicity call was “inactive”. For C[C@H]1CN([C@@H](C)CO)C(=O)Cc2cc(NC(=O)c3ccncc3)ccc2O[C@@H]1CN(C)Cc1ccc(-c2ccccc2)cc1, the cytotoxicity call was “inactive”. C[C@@H]1CN([C@@H](C)CO)C(=O)c2cc(N(C)C)ccc2O[C@@H](C)CCCCO[C@H]1CN(C)Cc1ccc(C(=O)Nc2ccccc2N)cc1 was tested, and the cytotoxicity call was “inactive”. For C[C@H](CO)N1C[C@H](C)[C@H](CN(C)S(=O)(=O)c2cccs2)Oc2ccc(NS(=O)(=O)c3ccccc3)cc2CC1=O, the cytotoxicity call was “inactive”. In the case of C[C@@H]1CN([C@H](C)CO)C(=O)c2cccc(NS(=O)(=O)c3cn(C)cn3)c2O[C@@H]1CN(C)S(C)(=O)=O, the cytotoxicity call was “inactive”. For C#CC1(O)CCC2C3CCC4=CCCCC4C3CCC21C (stereo not drawn), the cytotoxicity call was “active”. In the case of COc1ccc2ccccc2c1-c1c(OC)ccc2ccccc12, the cytotoxicity call was “inactive”. C[C@@H]1CN([C@H](C)CO)C(=O)c2cccc(NC(=O)C3CC3)c2O[C@H]1CN(C)Cc1ccc2c(c1)OCO2 was tested, and the cytotoxicity call was “inactive”. With C[C@H]1CCCCO[C@@H](CN(C)S(=O)(=O)c2ccccc2)[C@@H](C)CN([C@@H](C)CO)C(=O)c2cc(NC(=O)Nc3ccccc3)ccc2O1 the cytotoxicity call was “inactive”. O=C(NCc1nc2ccccc2[nH]1)C1=C[C@@H](c2ccc(C(F)(F)F)cc2)C[C@@H](OCc2ccc(CO)cc2)O1 was tested, and the cytotoxicity call was “inactive”.
